Records with an inconclusive call do not appear. Entries that show only a call come without a potency. The source made the active and inactive calls. Calls come from the whole dose curve; as a rule, active = well fitted curve in the direction sought with a large enough effect; inconclusive = small, poorly fitted or top-dose-only effect, or another doubt; inactive = no such curve, though single readings can be large; an effect the other way counts as inactive or inconclusive.

The nature of the first assay: qHTS assay to identify small molecule inhibitors of chordoma cells - UCH-1 (AID 1259355). Note: nearly all actives have a fitted effect of over 55% in size. Conditions: UCH-1 chordoma viability, CellTiter-Glo, 48 h, combination, with auranofin plus four topoisomerase inhibitors; series mostly up to 46.1 µM. An outline of the steps: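 Screening used approved and investigational drugs in 15-point titration against 800 seeded cells per well. A fixed combination of auranofin with camptothecin, doxorubicin, rubitecan and topotecan followed compound addition, and growth was scored by CellTiter-Glo after 48hr.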
On the technique in general: qHTS replaces the single test concentration by a dilution series.
With `COC(=O)CCC[N+](C)(C)C`, the Potency entry was “inactive”. In the case of `Cc1ccccn1`, the Potency entry was “inactive”. With `CCCCCCCCCCCCCCCCCCOCC(COP(=O)([O-])OCC[N+](C)(C)C)OC` (configuration not stated), the Potency result was “inactive”. `CCN(CC)C(=O)c1cccnc1`: the Potency entry was “inactive”. With `N[C@H](CC(=O)O)C(=O)O`, the Potency result was “inactive”. Regarding `O=C(O)C1=C(CSc2nnnn2CS(=O)(=O)O)CS[C@@H]2[C@H](NC(=O)[C@H](O)c3ccccc3)C(=O)N12`, the Potency entry was “inactive”. As for `FC(F)(F)C(F)(F)C(F)(F)C(F)(F)C(F)(F)F`, the Potency result is “inactive”. The same measure, in the same setting: with `C=N[C@@H](C(=O)N[C@@H]1C(=O)N2[C@@H]1SC(C)(C)[C@@H]2C(=O)O)c1ccccc1` the entry was “inactive”; with `COc1ccc2c(=O)c(C)c(-c3ccccc3)oc2c1CN(C)C`, “inactive”. On the same count and under the same terms, with `CC(C)C1=CC2=CC[C@@H]3[C@](C)(CCC[C@@]3(C)C(=O)O)[C@H]2CC1` the entry was “inactive”; with `CC(=O)OCC(=O)[C@@]1(O)CC[C@H]2[C@@H]3CCC4=CC(=O)CC[C@]4(C)C3=CC[C@@]21C`, “inactive”; with `CN[C@@H]1[C@@H](O)[C@@H](O[C@@H]2[C@@H](O)[C@H](OC3OC(CN)=CCC3N)[C@@H](N)C[C@H]2N)OC[C@]1(C)O` (some centres not stated), “inactive”. Consider `CC[C@@H]1/C=C(\C)C[C@H](C)C[C@H](OC)[C@H]2O[C@@](O)(C(=O)C(=O)N3CCCC[C@H]3C(=O)O[C@H](/C(C)=C/[C@@H]3CC[C@@H](Cl)[C@H](OC)C3)[C@H](C)[C@@H](O)CC1=O)[C@H](C)C[C@@H]2OC`, for which the Potency result is “inactive”. Regarding `O=S(=O)(O)CC(S)CS` (configuration not stated), the Potency result was “inactive”. Take `CC(C)(C)c1ccc(CN2CCN(C(c3ccccc3)c3ccc(Cl)cc3)CC2)cc1` (configuration not stated): the Potency result is “inactive”.

With `OCC1(CO)COC(C(Cl)(Cl)Cl)OC1`, the Potency result was “inactive”. In the case of `CCCCCCCCCCCCCC(=O)OCC(COP(=O)([O-])OCC[N+](C)(C)C)OC(=O)CCCCCCCCCCCCC` (configuration not stated), the Potency entry was “inactive”. As for `CCCCC[C@H](O)/C=C/[C@H]1[C@H](O)CC(=O)[C@@H]1CCCCCCC(=O)O`, the Potency entry is “inactive”.

For `CC[C@H]1OC(=O)C[C@@H](O)[C@H](C)[C@@H](O[C@@H]2O[C@H](C)[C@@H](O[C@H]3C[C@@](C)(O)[C@@H](O)[C@H](C)O3)[C@H](N(C)C)[C@H]2O)[C@@H](CC=O)C[C@@H](C)C(=O)/C=C/C(C)=C/[C@@H]1CO[C@@H]1O[C@H](C)[C@@H](O)[C@@H](OC)[C@H]1OC`, the Potency result is “inactive”. Same read-out and setting: the result for `CN(C)C(=O)CCSC(SCCC(=O)O)c1cccc(/C=C/c2ccc3ccc(Cl)cc3n2)c1` (configuration not stated) reads “inactive”; that for `O=P(O)(O)CP(=O)(O)O`, “inactive”; that for `CO/N=C(\C(=O)N[C@@H]1C(=O)N2C(C(=O)O)=C(CSC(=O)c3ccco3)CS[C@H]12)c1csc(N)n1`, “inactive”. With `Cc1cccc(C)c1NC(=O)NC1=CCCN1C`, the Potency result was “inactive”. Consider `O=C1c2c(O)cccc2[C@H]([C@@H]2O[C@H](CO)[C@@H](O)[C@H](O)[C@H]2O)c2cc(CO)cc(O)c21`, for which the Potency result is “inactive”. As to `CN[C@@H]1[C@@H](O)[C@@H](O[C@@H]2[C@@H](O)[C@H](O[C@H]3O[C@H](CN)[C@@H](O)[C@H](O)[C@H]3O)[C@@H](N)C[C@H]2NC(=O)C(O)CN)OC[C@]1(C)O` (some centres not stated), the Potency entry was “inactive”.

A further assay in a line: qHTS assay to identify small molecule inhibitors of chordoma cells - UCH-2 (AID 1259356). The note with it: UCH-2 chordoma viability, CellTiter-Glo ATP luminescence, 48 h; series mostly up to 46.1 µM.
Consider `C[C@@H]1NC(=O)[C@@H](N)CNC(=O)[C@H](C2CCNC(N)=N2)NC(=O)/C(=C/NC(N)=O)NC(=O)[C@H](CNC(=O)C[C@@H](N)CCCN)NC1=O` (some centres not stated), for which the Potency result was “inactive”. On to `CCOC(=O)c1c[nH]c2cc(OCC(C)C)c(OCC(C)C)cc2c1=O`, for which the Potency result was “inactive”.

With `COc1ccc2c(c1)OC(C)(C)C(c1ccccc1)C2c1ccc(OCCN2CCCC2)cc1` (configuration not stated), the Potency result was “inactive”. On to `C[C@@](Cc1ccc(O)c(O)c1)(NN)C(=O)O`, for which the Potency entry was “inactive”.

In the case of `COC1[C@@H](O[C@@H]2O[C@H](C)[C@@H](O[C@H]3C[C@@](C)(O)[C@H](OC(=O)CC(C)C)[C@H](C)O3)[C@H](N(C)C)[C@H]2O)[C@@H](CC=O)C[C@@H](C)[C@@H](O)/C=C/C=C/C[C@@H](C)OC(=O)C[C@H]1OC(C)=O` (some centres not stated), the Potency result is “inactive”.

As for `C[Si](C)(C)O[Si](C)(C)C`, the Potency entry was “inactive”. On the same count and under the same terms, the result for `CO[C@H]1C[C@H](O[C@H]2[C@H](C)[C@@H](O[C@@H]3O[C@H](C)C[C@H](N(C)C)[C@H]3O)[C@@H](C)C[C@]3(CO3)C(=O)[C@H](C)[C@@H](O)[C@@H](C)[C@@H](C)OC(=O)[C@@H]2C)O[C@@H](C)[C@@H]1O` reads “inactive”; that for `CCCCC(=O)O[C@H]1CC[C@H]2[C@@H]3CCc4cc(O)ccc4[C@H]3CC[C@]12C`, “inactive”. `Cc1ncc(C[n+]2csc(CCOP(=O)(O)O)c2C)c(N)n1`: the Potency result was “inactive”. Turning to `O=S(=O)(O)CCCS(=O)(=O)O`, the Potency entry was “inactive”. `O=C1NC(=O)[C@H]2[C@@H]1[C@@H]1C=C[C@H]2C1`: the Potency entry is “inactive”. For the molecule `CN1CCC(OC(=O)C(Oc2ccc(Cl)cc2)Oc2ccc(Cl)cc2)CC1`, the Potency entry is “inactive”. `COC(=O)CCC[N+](C)(C)C`: the Potency result is “inactive”. Consider `Cc1ccccn1`, for which the Potency result is “inactive”. Regarding `CCCCCCCCCCCCCCCCCCOCC(COP(=O)([O-])OCC[N+](C)(C)C)OC` (configuration not stated), the Potency entry was “inactive”. With `CCN(CC)C(=O)c1cccnc1`, the Potency entry was “inactive”.

Turning to `N[C@H](CC(=O)O)C(=O)O`, the Potency result was “inactive”.

In the case of `O=C(O)C1=C(CSc2nnnn2CS(=O)(=O)O)CS[C@@H]2[C@H](NC(=O)[C@H](O)c3ccccc3)C(=O)N12`, the Potency entry was “inactive”. Same read-out and setting: with `FC(F)(F)C(F)(F)C(F)(F)C(F)(F)C(F)(F)F` the entry was “inactive”; with `C=N[C@@H](C(=O)N[C@@H]1C(=O)N2[C@@H]1SC(C)(C)[C@@H]2C(=O)O)c1ccccc1`, “inactive”; with `COc1ccc2c(=O)c(C)c(-c3ccccc3)oc2c1CN(C)C`, “inactive”. With `CC(C)C1=CC2=CC[C@@H]3[C@](C)(CCC[C@@]3(C)C(=O)O)[C@H]2CC1`, the Potency result was “inactive”.

As for `CC(=O)OCC(=O)[C@@]1(O)CC[C@H]2[C@@H]3CCC4=CC(=O)CC[C@]4(C)C3=CC[C@@]21C`, the Potency entry was “inactive”. With `CN[C@@H]1[C@@H](O)[C@@H](O[C@@H]2[C@@H](O)[C@H](OC3OC(CN)=CCC3N)[C@@H](N)C[C@H]2N)OC[C@]1(C)O` (some centres not stated), the Potency result is “inactive”.

Consider `CC[C@@H]1/C=C(\C)C[C@H](C)C[C@H](OC)[C@H]2O[C@@](O)(C(=O)C(=O)N3CCCC[C@H]3C(=O)O[C@H](/C(C)=C/[C@@H]3CC[C@@H](Cl)[C@H](OC)C3)[C@H](C)[C@@H](O)CC1=O)[C@H](C)C[C@@H]2OC`, for which the Potency result was “inactive”. In the case of `O=S(=O)(O)CC(S)CS` (configuration not stated), the Potency entry was “inactive”.

With `CC(C)(C)c1ccc(CN2CCN(C(c3ccccc3)c3ccc(Cl)cc3)CC2)cc1` (configuration not stated), the Potency result was “inactive”. Turning to `OCC1(CO)COC(C(Cl)(Cl)Cl)OC1`, the Potency entry is “inactive”. Still for that read-out and setting: the result for `CCCCCCCCCCCCCC(=O)OCC(COP(=O)([O-])OCC[N+](C)(C)C)OC(=O)CCCCCCCCCCCCC` (configuration not stated) reads “inactive”; that for `CCCCC[C@H](O)/C=C/[C@H]1[C@H](O)CC(=O)[C@@H]1CCCCCCC(=O)O`, “inactive”; that for `CC[C@H]1OC(=O)C[C@@H](O)[C@H](C)[C@@H](O[C@@H]2O[C@H](C)[C@@H](O[C@H]3C[C@@](C)(O)[C@@H](O)[C@H](C)O3)[C@H](N(C)C)[C@H]2O)[C@@H](CC=O)C[C@@H](C)C(=O)/C=C/C(C)=C/[C@@H]1CO[C@@H]1O[C@H](C)[C@@H](O)[C@@H](OC)[C@H]1OC`, “inactive”. Take `CN(C)C(=O)CCSC(SCCC(=O)O)c1cccc(/C=C/c2ccc3ccc(Cl)cc3n2)c1` (configuration not stated): the Potency result was “inactive”. As for `O=P(O)(O)CP(=O)(O)O`, the Potency entry was “inactive”. Same read-out and setting: with `CO/N=C(\C(=O)N[C@@H]1C(=O)N2C(C(=O)O)=C(CSC(=O)c3ccco3)CS[C@H]12)c1csc(N)n1` the entry was “inactive”; with `Cc1cccc(C)c1NC(=O)NC1=CCCN1C`, “inactive”. Turning to `O=C1c2c(O)cccc2[C@H]([C@@H]2O[C@H](CO)[C@@H](O)[C@H](O)[C@H]2O)c2cc(CO)cc(O)c21`, the Potency entry was “inactive”.

Regarding `CN[C@@H]1[C@@H](O)[C@@H](O[C@@H]2[C@@H](O)[C@H](O[C@H]3O[C@H](CN)[C@@H](O)[C@H](O)[C@H]3O)[C@@H](N)C[C@H]2NC(=O)C(O)CN)OC[C@]1(C)O` (some centres not stated), the Potency result is “inactive”.

The values above are taken from PubChem BioAssay (NCATS).
